High-throughput results from PubChem.
In the library only some 6.5% were active in any assay of this set; here they are far more common.
VACV mCherry inh = qHTS for Stage-Specific Inhibitors of Vaccinia Orthopoxvirus: mCherry Reporter Primary qHTS | Vaccinia virus mCherry reporter infection, fluorescence | Potency, µM (titrated, usually from 36.5 µM), inactives show at the highest dose activity change, negative = inhibition, usual class: inhibitors | 0.63% of 310,000 active | AID 720579, 2013; calls by dose curve; tested in A549 cells; further: potency means the concentration at half of the fitted maximal effect; nearly all actives have a fitted effect of over 35% in size
Marburg entry inh = qHTS for inhibitors of binding or entry into cells for Marburg Virus. Marburg virus pseudotyped entry inhibition, cell reporter. Potency, µM (doses to about 37.8 µM), without a hit: at the highest dose activity change, negative = inhibition, usual class: inhibitors. 1.8% of 300,000 active. AID 540276, 2011; calls by dose curve; tested in HEK293 cells; further: potency means the concentration at half of the fitted maximal effect
FMDV inh = High Throughput Screening for Foot and Mouth Disease Virus Antivirals. FMDV antiviral cell-based qHTS. Potency, µM (titrated, usually from 57.9 µM), for the others: at the top dose activity change, negative = inhibition, hits mostly inhibitors. 1.2% of 410,000 active; calls by dose curve; tested in HEK293T cells; further: read-out not given here; potency means the concentration at half of the fitted maximal effect; nearly all actives have a fitted effect of over 45% in size
Vaccinia Venus = qHTS for Stage-Specific Inhibitors of Vaccinia Orthopoxvirus: Venus Reporter Primary qHTS. Vaccinia virus Venus reporter expression, fluorescence. Potency, µM (series often up to 36.5 µM), for the others: at the top dose activity change, negative = inhibition, hits mostly inhibitors. 0.46% of 330,000 active. AID 720580, 2013; calls by dose curve; tested in A549 cells; further: potency means the concentration at half of the fitted maximal effect; nearly all actives have a fitted effect of over 30% in size
HCMV antiviral = qHTS Assay for inhibitors of the human cytomegalovirus (HCMV); HFF cells, HCMV-luciferase reporter, 72 h; hits give low values; activity change, negative = inhibition, % at 57.5 µM; 4.5% of 410,000 active; AID 1259415, 2018; in the data active means activity change below about -60%; inconclusive means no clear call, values can overlap the other calls; inactive means above about -39%
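After 16 h attachment at 37C, HFF cells received test compound and HCMV-luciferase (1 PFU/cell); reporter luminescence read 72 h later, data normalized against buffer-only and known inhibitor Salinomycin.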
Lassa entry inh = qHTS for Inhibitors of binding or entry into cells for Lassa Virus | Lassa virus pseudotype entry inhibition, cell reporter | 1.2% of 300,000 active | Potency, µM (series often up to 37.9 µM), inactives show top-dose activity change, negative = inhibition, actives largely listed as inhibitors; calls by dose curve; tested in HEK293 cells; further: potency means the concentration at half of the fitted maximal effect; nearly all actives have a fitted effect of over 50% in size
Numbers without * were called inactive; i = inactive; u = inconclusive; x = no result given; [ ] = another dose, or the depositor's remark. On the % scale 0 is the no-effect control and ±100 the full control effect.

SMILES | VACV mCherry inh | Marburg entry inh | FMDV inh | Vaccinia Venus | HCMV antiviral | Lassa entry inh
O=C(N/N=C/c1cc(Br)ccc1O)c1cccc(N2CCCC2=O)c1 | 7.9µM* | 23µM* | -22% | u | -12 | u
CCCCCCNC(=O)c1cc(S(=O)(=O)N2CCc3ccccc32)ccc1F | x | x | -14% | x | -69* | x
Cc1ccc(N/C(N)=N/c2nc(CSc3ccccn3)cc(=O)[nH]2)c(C)c1 | i | -25%[46.1 µM] | u | -14% | -69* | u
CCOC(=O)C1=C(COC(=O)CCOc2ccc(C)cc2)NC(=O)NC1C (stereo not given) | u | u | -22% | u | -69* | u
Cc1cccc(N2CCN(C(=O)c3ccc4c(c3)N(Cc3ccccc3F)C(=O)c3ccccc3S4=O)CC2C)c1 (stereo not given) | -23% | 13µM* | -12% | -18% | -64* | u
Cc1cc(Cl)ccc1NC(=O)C(=O)NCc1ccco1 | -2% | x | 48% | u | 16 | 5%[46.1 µM]
CN(N=O)c1ccc(/C=C2\C=Cc3ccccc32)cc1 | -18% | x | x | -7% | x | x
Cc1nn(-c2ccc(F)cc2)c(Cl)c1/C=C/C(=O)OCC(=O)Nc1c(F)c(F)c(F)c(F)c1F | 0% | 0%[46.1 µM] | -17% | -1% | -71* | -7%
Cc1ccc(NC(=O)c2ccc([N+](=O)[O-])o2)c(C)c1 | x | x | -9% | x | -25 | x
CCC(C)NC(=O)CSCc1nc(-c2ccc(C)cc2)oc1C (stereo not given) | -21% | 1%[46.1 µM] | -11% | -19% | -24 | u
CCCCc1ccc(-c2ccc(Br)cc2O)nc1 | x | u | 59% | x | 29 | 7%
C/C(CC(=O)NC(C)(C)C)=N\NC(N)=S | 10µM* | u | 15% | u | -19 | 15%[46.1 µM]
C=C1C=C(C)n2ncc(C(=O)Nc3ccc(C)cn3)c2N1 | -21% | x | x | -16% | x | x
CCOC(=O)[C@]12Cc3ccc(C)cc3[C@H]1N(C1CCCCC1)C(=O)c1ccccc12 | u | x | 6.3µM* | u | -101* | x
Fc1ccccc1C1c2[nH]c3ccccc3c2CCN1Cc1cccn1-c1ncccn1 (stereo not given) | u | 3.2µM* | 13% | 11% | u | u
O=C1C(Nc2cccc(O)c2)=C(N2CCCCC2)C(=O)c2ccccc21 | -1% | u | x | -20% | -28 | -24%
Cc1c(C(=O)Nc2ccc(F)c(Cl)c2)oc2ccc(S(=O)(=O)N(C)C3CCCCC3)cc12 | -18% | x | -15% | -15% | 12 | 12%[46.1 µM]
Cc1nc2c(=O)n(C)c(=O)n(C)c2nc1Cl | u | 8.2µM* | u | -21% | -103* | u
COc1ccc(N2CCN(/C(=N\S(=O)(=O)c3ccc(C)cc3)Nc3nc(C)cc(C)n3)CC2)cc1 | x | -17% | 23% | x | -1 | 8.2µM*
Cc1ccc(N2CCN(Cc3nnc(-c4ccccc4F)o3)CC2)c(C)c1 | -10% | 13%[46.1 µM] | -30% | 8% | 1 | u
COc1ccc(NC(=O)CSc2ccc3ccccc3c2)cc1S(=O)(=O)N1CCCCC1 | -23% | u | u | u | -82* | u
CC(=O)c1ccc2c(c1)OCO2 | 2% | 12% | -21% | 12% | 19 | -1%
COc1ccc(-c2cc(C)cc3c2OC(CNC(=O)/C=C/c2ccncc2)C3)nn1 (stereo not given) | -16% | x | -17% | -4% | x | x
COc1ccc2c(c1)-c1nc(-n3ncc(C(=O)NC[C@@H]4CCCN5CCCC[C@H]45)c3C)ncc1CC2 | 13µM* | x | -9% | u | x | x
CCOC(=O)c1ccccc1NC(=O)N(Cc1ccc(CC)cc1)Cc1cn[nH]c1-c1ccc(OC)cc1 | u | u | u | u | -63* | -2%[46.1 µM]
CCN(CCNC(=O)C1CCN(Cc2nc(-c3cccc(Cl)c3)oc2C)CC1)c1ccccc1 | 14µM* | u | 40µM* | 11µM* | 84 | u
CCCCCCN1C=CC(=C2C(=O)c3ccccc3C2=O)C=C1 | x | x | -74% | x | -66* | x
